PubChem BioAssay (NCI)
The panel holds about 83,000 compounds, 20% with a hit somewhere; the sample as a whole holds those more often.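 Testing used 96-well plates and a 48-hour single-concentration exposure. Example: -40 means 40% of the starting cells died.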 A number with no mark means an inactive call. Activity calls are given as the source filed them.

Tested on: UO-31 renal
Assay: NCI-60 one-dose screen, 48 h (100 = growth as untreated, 0 = no growth, -100 = all killed)
Details: 10 µM unless noted
Protocol: Growth inhibition of the UO-31 human tumor cell line is measured as a screen for anti-cancer activity. Cells are grown in 96 well plates and exposed to the test compound for 48 hours. Compounds are tested at a single concentration, which is 10^-5 M for most compounds. The reported endpoint is percent growth (GI% or GIPRCNT), where numbers from 0 - 100% represent growth inhibition, and numbers from -100% - 0 represent cell death. For example, a value of 40 represents 60% growth inhibition. A value of 0 means no net growth occurred over the course of the experiment. A value of -40 indicates 40% of cells at the beginning of the experiment died by the end of the experiment. A value of -100 means all cells are dead at the end of the experiment.
NCI-60 Human Tumor Cell Lines Screen was performed using the standard one-dose NCI protocol, which is described in more detail at https://dtp.cancer.gov/discovery_development/nci-60/default.htm.
Compounds with GIPRCNT values below 10 were considered active. Activity score was based on GIPRCNT using the following formula: […]
Score is 0 for GIPRCNT values of 100 or above, 50 for GIPRCNT values of 0, and 100 for GIPRCNT values of -100.

SMILES	growth
COc1ccc(C2CCCCC2=O)cc1 (stereo not given)	96.7%
CC(C)c1ncc([N+](=O)[O-])n1C	85.3%
C=CCN1CCCC1=O	101%
Cc1ccc(S(=O)(=O)Oc2ccc3sc4c(CO)ccc(NCCN(C)C)c4c(=O)c3c2)cc1	-95.6% [100 µM] (active)
CC1(C)CC(=O)C=C(N)C1	85.7%
COc1cccc(N=CNc2cccc(OC)c2)c1	91.1%
Cc1ccc([N+](=O)[O-])c(C)n1	74.1%
CCOC(=O)Nc1nccs1	88.1%
CCNC(=O)Oc1ccc[nH]c1=O	86.6%
C=CCC(OC(C)=O)c1ccc(OC)c(OC)c1 (stereo not given)	90.4%
Cc1cc2c3ccc(C)[n+](C)c3ccc2n1C	27.1%
Cc1ccc(C)c2c1CCC2=O	90.6%
CC(=O)c1cc(O)ccc1O	88.9%
Cc1nc(C)c(C(=O)O)cc1C(=O)O	97.2%
Cc1ccc(/C=N/NC(N)=S)s1	90.5%
Cc1cc(C(=O)NN)c(C#N)c(=O)[nH]1	88.3%
COc1ccc(Br)c(C=O)c1	54.1%
CCOC(OCC)C(=O)c1ccccc1	82.6%
O=S(Cc1ccccc1)/C(=C/NC(=S)Nc1ccccc1)c1ccccc1 (stereo not given)	81.7%
COc1ccc2c(Cl)cc(NC(=O)Nc3c(C)cccc3C)nc2c1	14.4%

SMILES	growth
CC1CN(CCO)CC(C)O1 (stereo not given)	90.7%
O=C(O)CSCC(=O)Nc1cc(C(F)(F)F)ccc1Cl	84.4%
CC(=O)/C(C)=N\OC(=O)Nc1ccccc1	80.8%
Cc1cc(=O)n(Nc2ccccc2)c(O)c1C#N	62%
COc1cc(N)c2ncccc2c1Cl	78.4%
COC(CCCl)c1ccc(Cl)cc1 (stereo not given)	84.5%
CC(=O)CSc1ncnc2nc[nH]c12	88.1%
Oc1cc2ccccc2c(-c2c(O)c(O)cc3ccccc23)c1O	13.7%
N#Cc1ccc2nc[nH]c2c1	91.4%
NC(=S)N/N=C/c1ccc(Cl)cc1	94.8%
N=C(N)c1nn(C2OC(CO)C(O)C2O)c2nc[nH]c(=O)c12 (stereo not given)	13.1%
O=C(c1cccc(C(=O)c2ccc3c4c(cccc24)C(=O)N(c2ccccc2)C3=O)c1)c1ccc2c3c(cccc13)C(=O)N(c1ccccc1)C2=O	89.8%
ClCC(Cl)[C@@H]1CC2C=CC1C2 (stereo not given in full)	88.7%
CCN(Cc1ccc(Cl)c(Cl)c1)c1ccc2nc(N)nc(N)c2c1C	-82.7% (active)
NNC(=O)CCCCl	90.5%
CCOS(=O)(=O)c1ccc([N+](=O)[O-])cc1	88.9%
CC1=CC(=Nc2ccc(N(C)C)cc2)C=C(C)C1=O	62.3%
O=[N+]([O-])c1c(Cl)ncnc1Cl	101%
Oc1ccc2ccccc2c1CN1CCOCC1	74.6%
N#Cc1ccc(OC(=O)Nc2cc(Cl)cc(Cl)c2)cc1	5.42% [100 µM] (active)
